From PubChem BioAssay (Tox21)
Inconclusive results are not listed. The source made the active and inactive calls. Unless noted, the call rests on the fitted dose curve; in most records, active means well fitted curve in the direction sought with a large enough effect in the repeat runs; inconclusive means weak or mixed curves; inactive means no such curve, though single readings can be large; an effect the other way counts as inactive or inconclusive.

What was measured:
[1] = qHTS assay to identify small molecule antagonists of the TGF-beta/Smad signaling pathway - cell viability counter screen (AID 1346824); further: nearly all actives have a fitted effect of over 50% in size
In short: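 SBE-bla HEK 293T cells, incubated overnight, then compound plus 0.25 ng/mL TGF-beta1 (stock added) for 5 hr at 37 C. Viability was read in the same wells by CellTiter-Glo luminescence after 30 min at room temperature.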

[2] = qHTS assay to identify small molecule agonists of the TGF-beta/Smad signaling pathway - cell viability counter screen (AID 1346829); further: top concentration of the series differs between compounds; nearly all actives have a fitted effect of over 45% in size
In short: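 HEK 293T SBE-bla line, 5 hr compound exposure at 37 C, multiplexed CellTiter-Glo viability read by luminescence.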

[3] = qHTS assay to identify small molecule agonists of the TGF-beta/Smad signaling pathway (AID 1346859; active means well fitted activation curve with a large enough effect in the signal ratio in the repeat runs, not every such curve was filed as active; the % refers to the signal ratio; further: series mostly up to about 77 µM)
In short: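 Dual-wavelength fluorescence (460/530 nm emission) quantified beta-lactamase expression under the Smad binding element in HEK 293T cells following 5 hr compound treatment at 37 C.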

[4] = target: Thyrotropin-releasing hormone receptor (Homo sapiens) (UniProt P34981); experiment: qHTS assay to identify small molecule antagonists of the thyrotropin-releasing hormone receptor (TRHR) signaling pathway (AID 1346877; active means well fitted inhibition curve with a large enough effect in the repeat runs, not every such curve was filed as active; further: series mostly up to about 51 µM)
Chain of Thyrotropin-releasing hormone receptor (Homo sapiens) (P34981 whole entry, looked up): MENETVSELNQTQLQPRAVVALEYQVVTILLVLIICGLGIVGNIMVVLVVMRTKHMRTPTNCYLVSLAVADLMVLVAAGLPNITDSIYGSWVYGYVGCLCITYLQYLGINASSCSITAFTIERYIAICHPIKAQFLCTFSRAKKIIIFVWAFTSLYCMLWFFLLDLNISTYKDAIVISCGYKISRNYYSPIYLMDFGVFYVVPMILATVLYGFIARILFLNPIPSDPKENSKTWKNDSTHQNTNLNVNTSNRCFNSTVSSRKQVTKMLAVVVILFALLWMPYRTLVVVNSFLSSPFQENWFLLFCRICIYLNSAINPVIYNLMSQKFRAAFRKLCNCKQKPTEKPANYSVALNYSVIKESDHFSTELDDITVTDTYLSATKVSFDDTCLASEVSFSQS
In short: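 Human TRHR in HEK293 cells; inhibition of the intracellular calcium rise triggered by 1 nM TRH was followed by fluorescence over 3 min. Compounds were run at 15 concentrations, three replicates each.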

[5] = target: Thyrotropin-releasing hormone receptor (Homo sapiens) (UniProt P34981); experiment: qHTS assay to identify small molecule agonists of the thyrotropin-releasing hormone receptor (TRHR) signaling pathway (AID 1346891; calls by dose curve;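 further: HEK293 cells expressing TRHR with calcium dye readout; series mostly up to about 58 µM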)
In short: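 Kinetic fluorescence (3 min, 1 s intervals) reported intracellular calcium after compound transfer onto TRHR-Hek293 cells pre-loaded with dye for 2 h at 37 °C.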

[6] = Human pregnane X receptor (PXR) small molecule agonists, qHTS cell viability counter screen (AID 1346977); further: nearly all actives have a fitted effect of over 50% in size
In short: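 HepG2 cells stably carrying the PXR-Luc reporter are cultured with 5% charcoal-stripped FBS and treated with compounds for 24hr. CellTiter-Fluor is added at 23hr and fluorescence is read after 1hr.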

[7] = Caspase-3/7 induction in CHO-K1 cells by small molecules, qHTS cell viability counter screen (AID 1346979); further: nearly all actives have a fitted effect of over 35% in size
In short: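 Seeding: 1,500 CHO-K1 cells/well. Rest: 5hr, 37C. Treatment: compounds in DMSO, 16hr. Read: CellTiter-Fluor, 1hr, fluorescence.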

[8] = Caspase-3/7 induction in CHO-K1 cells by small molecules, qHTS assay (AID 1346980); further: nearly all actives have a fitted effect of over 15% in size
In short: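 Wild-type CHO-K1 cells exposed to compounds for 17hr at 37 C, 5% CO2. Caspase-3/7 activity then measured by Caspase-Glo 3/7 luminescence after 30min at room temperature.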

[9] = target: Nuclear receptor subfamily 1 group I member 2 (Homo sapiens) (UniProt O75469); experiment: Human pregnane X receptor (PXR) small molecule agonists, qHTS assay (AID 1346982); further: nearly all actives have a fitted effect of over 35% in size; further: potency means the concentration at half of the fitted maximal effect
Chain of Nuclear receptor subfamily 1 group I member 2 (Homo sapiens) (O75469 whole entry, looked up): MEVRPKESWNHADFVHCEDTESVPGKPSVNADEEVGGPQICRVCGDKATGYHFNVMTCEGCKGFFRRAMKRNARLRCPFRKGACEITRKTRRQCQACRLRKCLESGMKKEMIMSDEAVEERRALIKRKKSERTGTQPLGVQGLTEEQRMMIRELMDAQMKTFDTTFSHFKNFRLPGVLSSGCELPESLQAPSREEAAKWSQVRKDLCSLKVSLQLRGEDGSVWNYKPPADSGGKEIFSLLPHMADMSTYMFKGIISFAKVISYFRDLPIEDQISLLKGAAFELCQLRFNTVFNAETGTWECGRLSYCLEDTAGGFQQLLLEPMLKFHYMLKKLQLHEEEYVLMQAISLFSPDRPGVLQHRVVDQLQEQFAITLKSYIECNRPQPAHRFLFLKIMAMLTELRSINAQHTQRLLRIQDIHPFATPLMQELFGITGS
In short: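 After plating in 5% charcoal-stripped FBS and a 5 hr rest, PXR-Luc HepG2 cells received compounds in DMSO. Following 24 hr at 37 C, ONE-Glo was added and light output read.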

[10] = target: Cytochrome P450 2C9 (Homo sapiens) (UniProt P11712); experiment: Cytochrome P450 Family 2 Subfamily C Member 9 (CYP2C9) small molecule antagonists: luciferase reporter qHTS assay (AID 1671198); further: nearly all actives have a fitted effect of over 50% in size; further: potency means the concentration at half of the fitted maximal effect; on activity change, negative = inhibition: series mostly up to about 120 µM
Chain of Cytochrome P450 2C9 (Homo sapiens) (P11712 whole entry, looked up): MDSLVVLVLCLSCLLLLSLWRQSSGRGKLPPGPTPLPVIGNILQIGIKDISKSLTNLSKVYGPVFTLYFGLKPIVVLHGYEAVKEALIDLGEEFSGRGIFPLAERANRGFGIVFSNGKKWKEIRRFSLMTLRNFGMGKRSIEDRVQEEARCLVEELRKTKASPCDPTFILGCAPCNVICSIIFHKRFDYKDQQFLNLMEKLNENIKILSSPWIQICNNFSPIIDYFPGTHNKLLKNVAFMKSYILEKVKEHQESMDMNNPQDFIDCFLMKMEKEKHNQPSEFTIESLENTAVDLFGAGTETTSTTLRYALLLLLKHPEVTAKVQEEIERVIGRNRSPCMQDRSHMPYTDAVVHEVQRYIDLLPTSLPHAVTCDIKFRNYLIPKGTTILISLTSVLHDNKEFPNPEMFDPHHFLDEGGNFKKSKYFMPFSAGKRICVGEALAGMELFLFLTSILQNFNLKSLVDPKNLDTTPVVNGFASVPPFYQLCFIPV
In short: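 P450-Glo proluciferin substrate with CYP2C9 enzyme; 10 min RT preincubation, then NADPH regeneration 1 h at 37C; luciferin detection reagent 20 min RT, luminescence in relative luminescence units.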

[11] = target: Voltage-gated inwardly rectifying potassium channel KCNH2 (Homo sapiens) (UniProt Q12809); experiment: Human Ether-a-go-go-Related Gene (hERG) channel small molecule antagonists: fluorescence cell-based qHTS assay (AID 1671200);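 further: hERG-expressing U2OS cells given a thallium stimulus after FluxOR II dye loading; series mostly up to about 77 µM; nearly all actives have a fitted effect of over 50% in size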
Chain of Voltage-gated inwardly rectifying potassium channel KCNH2 (Homo sapiens) (Q12809 whole entry, looked up): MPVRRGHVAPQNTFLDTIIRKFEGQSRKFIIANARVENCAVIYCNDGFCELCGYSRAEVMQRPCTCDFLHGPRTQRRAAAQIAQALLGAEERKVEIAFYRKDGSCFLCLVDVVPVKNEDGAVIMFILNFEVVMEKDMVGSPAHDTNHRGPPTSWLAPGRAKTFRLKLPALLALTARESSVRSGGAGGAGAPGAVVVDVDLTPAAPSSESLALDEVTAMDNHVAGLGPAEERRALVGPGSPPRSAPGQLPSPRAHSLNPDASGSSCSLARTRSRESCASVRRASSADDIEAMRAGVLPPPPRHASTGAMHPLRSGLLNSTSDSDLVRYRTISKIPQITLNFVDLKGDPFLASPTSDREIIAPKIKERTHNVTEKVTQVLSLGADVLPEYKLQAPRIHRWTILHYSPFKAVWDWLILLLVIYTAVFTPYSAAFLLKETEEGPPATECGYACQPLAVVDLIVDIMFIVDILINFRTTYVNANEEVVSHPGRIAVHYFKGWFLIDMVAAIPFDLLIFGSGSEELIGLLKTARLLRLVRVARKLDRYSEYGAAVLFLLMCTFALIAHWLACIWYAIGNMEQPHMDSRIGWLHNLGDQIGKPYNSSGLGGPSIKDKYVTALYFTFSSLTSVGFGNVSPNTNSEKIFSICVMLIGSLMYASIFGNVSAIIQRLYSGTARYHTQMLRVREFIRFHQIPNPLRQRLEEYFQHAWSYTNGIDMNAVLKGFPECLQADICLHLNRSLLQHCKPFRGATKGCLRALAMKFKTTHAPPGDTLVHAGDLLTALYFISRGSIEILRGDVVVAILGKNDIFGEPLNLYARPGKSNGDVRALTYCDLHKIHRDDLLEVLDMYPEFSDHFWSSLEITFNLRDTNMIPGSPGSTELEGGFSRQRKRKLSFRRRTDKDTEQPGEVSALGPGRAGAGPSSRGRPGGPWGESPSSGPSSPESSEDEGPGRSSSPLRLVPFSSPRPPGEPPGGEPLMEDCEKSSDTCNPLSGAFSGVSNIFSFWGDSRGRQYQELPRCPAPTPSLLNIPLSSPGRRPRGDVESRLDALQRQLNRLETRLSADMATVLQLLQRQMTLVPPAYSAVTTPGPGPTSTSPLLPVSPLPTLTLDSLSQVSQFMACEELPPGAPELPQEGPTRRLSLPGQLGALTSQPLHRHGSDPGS
In short: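 First, 1000 cells per well are seeded and cultured overnight at 37 C. Next, FluxOR II dye is loaded for 1 h at room temperature, protected from light. After 10 more minutes, stimulus is added and fluorescence is read.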

[12] = Caspase-3/7 induction in HepG2 cells by small molecules, qHTS assay (AID 1346978); further: nearly all actives have a fitted effect of over 15% in size
In short: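 Wild-type HepG2 cells, 2,000/well, settled 5 hr at 37 C and 5% CO2, then compound-treated for 17 hr; caspase-3/7 activity read by luminescent Caspase-Glo 3/7 after 30 min at room temperature.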

[13] = Caspase-3/7 induction in HepG2 cells by small molecules, qHTS cell viability counter screen (AID 1346981); further: series mostly up to about 92 µM; nearly all actives have a fitted effect of over 30% in size
In short: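 The parent HepG2 line is plated at 2,000 cells per well and rested 5 hr before compound pinning from DMSO stocks. Following a 16-hr treatment at 37 C, a fluorogenic live-cell substrate (CellTiter-Fluor) reports viability after 1 hr.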

[14] = target: Nuclear receptor subfamily 1 group I member 2 (Rattus norvegicus) (UniProt Q9R1A7); experiment: Rat pregnane X receptor (rPXR) activation by small molecules, qHTS assay (AID 1346983); settings: rPXR luciferase reporter cells, One-Glo luminescence, 24 h; max activation: hits give high values; further: nearly all actives have a fitted effect of over 20% in size
Chain of Nuclear receptor subfamily 1 group I member 2 (Rattus norvegicus) (Q9R1A7 whole entry, looked up): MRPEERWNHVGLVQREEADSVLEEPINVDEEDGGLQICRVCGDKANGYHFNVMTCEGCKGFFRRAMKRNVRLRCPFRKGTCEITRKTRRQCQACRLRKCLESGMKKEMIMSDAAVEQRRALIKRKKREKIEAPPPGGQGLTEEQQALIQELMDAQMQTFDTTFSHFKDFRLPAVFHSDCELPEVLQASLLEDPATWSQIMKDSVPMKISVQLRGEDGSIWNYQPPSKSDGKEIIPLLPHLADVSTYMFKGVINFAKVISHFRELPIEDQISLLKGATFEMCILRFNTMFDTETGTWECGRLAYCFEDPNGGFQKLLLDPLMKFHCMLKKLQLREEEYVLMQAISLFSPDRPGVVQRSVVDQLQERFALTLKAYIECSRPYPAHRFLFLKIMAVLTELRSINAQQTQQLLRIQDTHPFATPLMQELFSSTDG
In short: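 Cell-based rPXR activation assay: rPXR cells, 2,000 per well, rested 5hr at 37 C, then exposed to compounds in DMSO for 24 hr at 37 C. Luciferase activity read by One-Glo luminescence after 30 min at room temperature.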

[15] = target: Nuclear receptor subfamily 1 group I member 2 (Homo sapiens) (UniProt O75469); experiment: CYP3A4 induction through human pregnane X receptor (PXR) by small molecules, qHTS assay (AID 1346984); further: nearly all actives have a fitted effect of over 40% in size
In short: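 Human PXR activation is tracked via CYP3A4 promoter-luciferase in DPX-2 (HepG2) cells. Compounds treat cells for 24hr at 37C, and luminescence is read after One-Glo.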

[16] = target: Nuclear receptor subfamily 1 group I member 2 (Homo sapiens) (UniProt O75469); experiment: Human pregnane X receptor (PXR) activation by small molecules, qHTS assay (AID 1346985); further: nearly all actives have a fitted effect of over 40% in size
In short: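 DPX-2 cells (HepG2 co-transfected with a PXR response element and a CYP3A4-promoter luciferase construct) were seeded at 2,000 per well, rested 5 hr at 37C, then exposed to DMSO-dissolved compounds for 24 hr. Activation was read as luciferase luminescence.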

[17] = target: Cytochrome P450 2D6 (Homo sapiens) (UniProt P10635); experiment: Cytochrome P450 Family 2 Subfamily D Member 6 (CYP2D6) small molecule antagonists: luciferase reporter qHTS assay (AID 1671196)
Chain of Cytochrome P450 2D6 (Homo sapiens) (P10635 whole entry, looked up): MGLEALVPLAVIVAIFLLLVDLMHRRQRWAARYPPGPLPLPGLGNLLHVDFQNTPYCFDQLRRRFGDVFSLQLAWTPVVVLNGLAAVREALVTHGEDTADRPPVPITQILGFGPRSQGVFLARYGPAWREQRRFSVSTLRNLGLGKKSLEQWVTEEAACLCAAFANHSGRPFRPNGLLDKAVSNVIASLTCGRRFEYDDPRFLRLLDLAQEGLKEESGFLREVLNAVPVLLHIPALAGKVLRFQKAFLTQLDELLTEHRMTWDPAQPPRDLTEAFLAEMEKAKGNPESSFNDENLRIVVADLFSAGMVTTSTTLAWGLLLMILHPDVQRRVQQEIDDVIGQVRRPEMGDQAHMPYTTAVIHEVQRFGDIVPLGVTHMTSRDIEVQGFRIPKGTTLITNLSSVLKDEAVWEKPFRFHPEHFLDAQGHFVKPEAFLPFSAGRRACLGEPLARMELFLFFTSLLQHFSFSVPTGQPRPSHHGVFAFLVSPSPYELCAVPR
In short: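 Quantitative HTS of Tox21 chemicals against CYP2D6 using a luminescent proluciferin substrate. After NADPH addition, 1 h room-temperature reaction; luminescence recorded 20 min post detection reagent.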

[18] = target: Cytochrome P450 2C19 (Homo sapiens) (UniProt P33261); experiment: Cytochrome P450 Family 2 Subfamily C Member 19 (CYP2C19) small molecule antagonists: luciferase reporter qHTS assay (AID 1671197); further: series mostly up to about 120 µM; nearly all actives have a fitted effect of over 65% in size
Chain of Cytochrome P450 2C19 (Homo sapiens) (P33261 whole entry, looked up): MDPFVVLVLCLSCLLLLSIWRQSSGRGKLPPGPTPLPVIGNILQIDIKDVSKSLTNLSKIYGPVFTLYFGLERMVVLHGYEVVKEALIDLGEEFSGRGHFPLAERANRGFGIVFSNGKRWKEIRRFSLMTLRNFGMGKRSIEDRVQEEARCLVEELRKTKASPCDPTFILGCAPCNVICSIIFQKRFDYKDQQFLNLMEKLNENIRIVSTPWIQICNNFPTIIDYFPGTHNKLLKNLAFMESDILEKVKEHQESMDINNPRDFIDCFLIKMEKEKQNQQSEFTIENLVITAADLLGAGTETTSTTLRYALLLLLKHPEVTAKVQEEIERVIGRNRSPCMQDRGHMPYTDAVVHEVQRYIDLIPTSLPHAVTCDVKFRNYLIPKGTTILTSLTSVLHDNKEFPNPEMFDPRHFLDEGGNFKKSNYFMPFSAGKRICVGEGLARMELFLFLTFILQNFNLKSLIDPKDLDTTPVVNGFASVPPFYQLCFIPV
In short: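 First, compounds are pinned into enzyme-substrate mix and held 10 min at room temperature. Second, NADPH regeneration solution is added and plates incubate 1 h at 37C. Third, detection reagent is added and luminescence read after 20 min.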

[19] = target: Cytochrome P450 1A2 (Homo sapiens) (UniProt P05177); experiment: Cytochrome P450 Family 1 Subfamily A Member 2 (CYP1A2) small molecule antagonists: luciferase reporter qHTS assay (AID 1671199); further: nearly all actives have a fitted effect of over 50% in size; further: potency means the concentration at half of the fitted maximal effect; on activity change, negative = inhibition: series mostly up to about 120 µM
Chain of Cytochrome P450 1A2 (Homo sapiens) (P05177 whole entry, looked up): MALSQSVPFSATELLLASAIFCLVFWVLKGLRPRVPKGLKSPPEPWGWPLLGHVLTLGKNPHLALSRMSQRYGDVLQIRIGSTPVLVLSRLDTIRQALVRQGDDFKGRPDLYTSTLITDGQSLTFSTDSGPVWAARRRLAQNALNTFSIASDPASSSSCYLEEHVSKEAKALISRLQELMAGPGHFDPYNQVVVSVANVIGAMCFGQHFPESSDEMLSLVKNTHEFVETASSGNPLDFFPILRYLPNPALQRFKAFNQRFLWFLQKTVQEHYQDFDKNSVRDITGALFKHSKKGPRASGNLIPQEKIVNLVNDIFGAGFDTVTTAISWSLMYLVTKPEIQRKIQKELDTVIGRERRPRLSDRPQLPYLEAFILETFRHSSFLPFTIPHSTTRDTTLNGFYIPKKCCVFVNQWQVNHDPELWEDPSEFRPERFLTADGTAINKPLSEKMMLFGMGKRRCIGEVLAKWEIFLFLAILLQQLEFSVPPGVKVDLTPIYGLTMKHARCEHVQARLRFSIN
In short: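 Quantitative high-throughput format using the P450-Glo CYP1A2 system. Reaction initiated by NADPH regeneration solution, 1 h at room temperature, then stopped with detection reagent; luminescence measured 20 min later.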

[20] = target: Cytochrome P450 3A4 (Homo sapiens) (UniProt P08684); experiment: Cytochrome P450 Family 3 Subfamily A Member 4 (CYP3A4) small molecule antagonists: luciferase reporter qHTS assay (AID 1671201); further: nearly all actives have a fitted effect of over 50% in size; further: potency means the concentration at half of the fitted maximal effect; on activity change, negative = inhibition: series mostly up to about 120 µM
Chain of Cytochrome P450 3A4 (Homo sapiens) (P08684 whole entry, looked up): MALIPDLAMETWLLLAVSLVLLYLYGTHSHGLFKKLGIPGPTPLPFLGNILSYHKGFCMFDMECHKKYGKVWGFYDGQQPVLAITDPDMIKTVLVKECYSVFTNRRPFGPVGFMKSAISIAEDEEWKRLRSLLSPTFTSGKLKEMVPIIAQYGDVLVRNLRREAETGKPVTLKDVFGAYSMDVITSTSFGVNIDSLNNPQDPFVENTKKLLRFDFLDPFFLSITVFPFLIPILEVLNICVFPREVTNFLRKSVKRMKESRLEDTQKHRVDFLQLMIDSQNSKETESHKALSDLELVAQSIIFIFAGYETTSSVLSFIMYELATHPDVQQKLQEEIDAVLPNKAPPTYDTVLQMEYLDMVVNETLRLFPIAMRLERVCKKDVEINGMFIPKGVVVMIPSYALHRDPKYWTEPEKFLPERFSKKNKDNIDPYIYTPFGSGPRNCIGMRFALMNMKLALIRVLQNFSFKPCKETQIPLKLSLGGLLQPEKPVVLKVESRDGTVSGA
In short: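 Enzyme and proluciferin substrate are mixed with test chemicals for 10 min, then NADPH regeneration system drives turnover for 1 h at room temperature. A detection reagent halts the reaction; luminescence after 20 min gives relative activity.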
On the % scale 0 is the no-effect control and ±100 the full control effect.

CN(C1CCCCC1)S(=O)(=O)c1ccccc1N
active: Potency [9] 27.3 µM | Potency [10] 6.33 µM
inactive: outcome [1] | outcome [2] | outcome [3] | outcome [4] | outcome [5] | Potency [6] | Potency [7] | outcome [8] | Potency [11]

NS(=O)(=O)c1cc2c(cc1Cl)NC(CC1CCCC1)NS2(=O)=O (stereo not given)
inactive: outcome [1] | outcome [2] | outcome [3] | outcome [4] | Potency [6] | outcome [12] | Potency [7] | outcome [8] | Potency [13] | Potency [9] | max activation [14] -1.01% | outcome [15] | Potency [16] | Potency [17] | Potency [18] | Potency [10] | Potency [11]

CCCCCCCCCCCCOC(C)=O
inactive: outcome [1] | outcome [2] | outcome [3] | outcome [4] | outcome [5] | Potency [6] | Potency [7] | outcome [8] | Potency [13] | Potency [9] | Potency [17] | Potency [18] | Potency [10] | Potency [19] | Potency [11] | Potency [20]

Nc1c(NC/C=C\COc2cc(CN3CCCCC3)ccn2)c(=O)c1=O
inactive: viability change, negative = cytotoxic [1] 0.148% [at 15.8 µM] | activity change, negative = cytotoxicity [2] 2.86% [at 15.8 µM] | activation [3] -0.0935% [at 15.8 µM] | activity, negative = inhibition [4] -1.01% [at 10.5 µM] | activation [5] -0.0658% [at 11.8 µM] | caspase activation [12] -0.539% [at 19 µM] | caspase-3/7 activation [8] -0.585% [at 19 µM] | activation [9] -1.56% [at 19 µM] | activity change, negative = inhibition [18] -27.3% [at 23.6 µM] | activity change, negative = inhibition [10] -15.9% [at 23.6 µM] | activity change, negative = inhibition [11] 0.241% [at 15.8 µM]
active: Potency [20] 6.74 µM

CCCCC(CC)COC(=O)c1ccccc1 (stereo not given)
active: Potency [19] 28.3 µM
inactive: outcome [1] | outcome [2] | outcome [3] | outcome [4] | Potency [6] | outcome [12] | Potency [7] | outcome [8] | Potency [9] | Potency [17] | Potency [18] | Potency [11] | Potency [20]

CC1=CC[C@H](CC=O)C1(C)C
active: Potency [9] 48.6 µM | Potency [19] 31.7 µM | Potency [20] 63.3 µM
inactive: outcome [1] | outcome [2] | outcome [3] | outcome [4] | outcome [5] | Potency [6] | outcome [8] | Potency [13] | Potency [17] | Potency [18] | Potency [11]

O=C(O)c1ccccc1C(=O)OCc1ccccc1
inactive: outcome [1] | outcome [2] | outcome [3] | outcome [4] | outcome [5] | Potency [6] | Potency [7] | outcome [8] | Potency [13] | Potency [19] | Potency [11] | Potency [20]

C[C@H](CCC(=O)NCC(=O)O)[C@H]1CC[C@H]2[C@@H]3[C@H](O)C[C@@H]4C[C@H](O)CC[C@]4(C)[C@H]3C[C@H](O)[C@]12C
inactive: outcome [1] | outcome [2] | outcome [3] | outcome [4] | outcome [5] | Potency [6] | outcome [12] | outcome [8] | Potency [13] | Potency [17] | Potency [18] | Potency [19] | Potency [11] | Potency [20]
